A short description of experiment [1]: NS1 protein of Zika virus - qHTS assay to identify small molecule inhibitors in human HEK 293 cells (AID 1347053). Further: series mostly up to about 46 µM; nearly all actives have a fitted effect of over 55% in size. The method, boiled down:
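Readout was TR-FRET using paired anti-NS1 antibodies after 24 h infection of HEK 293 cells with ZIKV MR766 (MOI = 0.5). Compound preceded virus by 1 h; reduced signal reflects lower NS1 expression.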
Background: qHTS replaces the single test concentration by a dilution series.

A short description of experiment [2]: qHTS of pediatric cancer cell lines to identify multiple opportunities for drug repurposing: Primary screen for TC32 cells (AID 1347089). Further: nearly all actives have a fitted effect of over 60% in size. The gist of the method:
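qHTS, TC32, 48 h drug treatment, CellTiter-Glo luminescence as a proxy for metabolically active cells; primary top concentration 46 µM (MIPE 11-pt, NPC 8-pt); confirmatory 11-pt.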

Experiment [3] can be described thus: qHTS of pediatric cancer cell lines to identify multiple opportunities for drug repurposing: Primary screen for DAOY cells (AID 1347090). Further: series mostly up to about 46 µM; nearly all actives have a fitted effect of over 55% in size. The method, boiled down:
(§1)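 Eight- or eleven-point concentration series, 48 h treatment at 37 degrees C in growth media; readout CellTiter-Glo luminescence. Potency and efficacy were taken from the concentration-response curves.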

A short description of experiment [4]: qHTS of pediatric cancer cell lines to identify multiple opportunities for drug repurposing: Primary screen for SJ-GBM2 cells (AID 1347091). The gist of the method: as §1
The nature of experiment [5]: qHTS of pediatric cancer cell lines to identify multiple opportunities for drug repurposing: Primary screen for A673 cells (AID 1347092). Further: nearly all actives have a fitted effect of over 45% in size. The method, boiled down:
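Luminescence from CellTiter-Glo, taken after 15 min at room temperature, served as the proxy for metabolically active cells following 48 h treatment. Both potency and efficacy were taken from curves fitted to the titration data.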

A short description of experiment [6]: qHTS of pediatric cancer cell lines to identify multiple opportunities for drug repurposing: Primary screen for SK-N-MC cells (AID 1347093). Further: series mostly up to about 46 µM. The gist of the method: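 Metabolically active cells were quantified by ATP-dependent luminescence (CellTiter-Glo, 15 min at room temperature) following 48 h treatment. Cells had been plated at 500-1,000 per well and settled for 5 h beforehand.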

Experiment [7] is described as follows: qHTS of pediatric cancer cell lines to identify multiple opportunities for drug repurposing: Primary screen for BT-37 cells (AID 1347094). Further: series mostly up to about 57 µM. The gist of the method: (§2)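 Luminescence from CellTiter-Glo served as readout of metabolically active cells after 48 h compound exposure. Titrations: MIPE 11-point, from 0.78 nM; NPC 8-point, from 0.59 nM (final). Concentration-response curves came straight from the primary screen.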

A short description of experiment [8]: qHTS of pediatric cancer cell lines to identify multiple opportunities for drug repurposing: Primary screen for NB-EBc1 cells (AID 1347095). The method, boiled down:
as §2

Experiment [9] can be described thus: qHTS of pediatric cancer cell lines to identify multiple opportunities for drug repurposing: Primary screen for U-2 OS cells (AID 1347096). Further: nearly all actives have a fitted effect of over 50% in size. The gist of the method:
(§3)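 Cells (500-1,000/well) in growth media were settled 5 h at 37 degrees C, then given compounds for 48 h. Viability was read as CellTiter-Glo luminescence. Primary runs used MIPE at 11 points (0.78 nM-46 µM) and NPC at 8 points (0.59 nM-46 µM); follow-ups used 11 points.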

Experiment [10] is described as follows: qHTS of pediatric cancer cell lines to identify multiple opportunities for drug repurposing: Primary screen for Saos-2 cells (AID 1347097). Further: nearly all actives have a fitted effect of over 40% in size. The gist of the method:
as §2

Experiment [11] is described as follows: qHTS of pediatric cancer cell lines to identify multiple opportunities for drug repurposing: Primary screen for SK-N-SH cells (AID 1347098). Further: nearly all actives have a fitted effect of over 65% in size. Further: potency means the concentration at half of the fitted maximal effect. The method, boiled down:
(§4)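 Cells (500-1,000/well) rested 5 h, then received compounds for 48 h; metabolically active cells were measured by CellTiter-Glo luminescence. Final concentrations spanned up to 46 µM (MIPE, 11-point) or 0.59 nM-46 µM (NPC, 8-point) in primary screens, 11-point in follow-ups.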

A short description of experiment [12]: qHTS of pediatric cancer cell lines to identify multiple opportunities for drug repurposing: Primary screen for NB1643 cells (AID 1347099). Further: nearly all actives have a fitted effect of over 50% in size. The gist of the method:
as §2

Experiment [13] can be described thus: qHTS of pediatric cancer cell lines to identify multiple opportunities for drug repurposing: Primary screen for LAN-5 cells (AID 1347100). The gist of the method: as §3
The nature of experiment [14]: qHTS of pediatric cancer cell lines to identify multiple opportunities for drug repurposing: Primary screen for BT-12 cells (AID 1347101). Further: nearly all actives have a fitted effect of over 25% in size. The method, boiled down: as §4

This note sets out measurements from PubChem BioAssay (NCATS).

Inconclusive results are not listed. The source made the active and inactive calls. The call rests on the fitted dose curve; in most records, active means well fitted curve in the direction sought with a large enough effect; inconclusive means small, poorly fitted or top-dose-only effect, or another doubt; inactive means no such curve, though single readings can be large; an effect the other way counts as inactive or inconclusive.

As for `CC1(C)OC(=O)NC1=O`, the Potency entry in [1], in experiment [2], in [3], in [4], in experiment [5] and in experiment [6] was “inactive” in each case. Also, the Potency entry in experiment [7], in experiment [8], in experiment [9], in experiment [10], in experiment [11] and in [12] was “inactive” each time. Besides, the Potency entry in experiment [13] and in [14] was “inactive” throughout.
With `CC1=C(C/C=C(\C)CCC[C@H](C)CCC[C@H](C)CCCC(C)C)C(=O)c2ccccc2C1=O`, the Potency entry in experiment [1], in experiment [2], in experiment [3], in [4], in [5] and in experiment [6] was “inactive” each time. Further, the Potency result in experiment [7], in [8], in [9], in experiment [10], in [11] and in experiment [12] was “inactive” each time. The Potency entry in experiment [13] and in experiment [14] was “inactive” in each case.
`CC(C)(C)C(=O)C(Oc1ccc(Cl)cc1)n1ccnc1` (stereo not given): the Potency result in [1], in [2], in experiment [3], in [4], in experiment [5] and in [6] was “inactive” throughout. The Potency result in experiment [7], in experiment [8], in experiment [9], in experiment [10], in experiment [12] and in [13] was “inactive” each time. Also, the Potency entry in experiment [14] is “inactive”. For the same compound, the Potency in [11] is 24.4 µM (active).
`Nc1ccc(S(=O)(=O)Nc2ccccc2)cc1`: the Potency result in experiment [1], in [2], in experiment [3], in experiment [4], in [5] and in [6] was “inactive” in each case. The Potency entry in [7], in experiment [8], in [9], in experiment [10], in [11] and in experiment [12] was “inactive” each time. Besides, the Potency result in experiment [13] and in [14] was “inactive” each time.
Regarding `Cc1cc(CC(=O)O)n(C)c1C(=O)c1ccc(Cl)cc1`, the Potency result in [1], in experiment [2], in [3], in experiment [4], in experiment [5] and in experiment [6] was “inactive” in each case. Also, the Potency entry in experiment [7], in [8], in experiment [9], in experiment [10], in experiment [11] and in experiment [12] was “inactive” each time. Also, the Potency result in [13] and in experiment [14] was “inactive” in each case.
For the compound `CC(=O)Oc1c(C)c(C)c2c(c1C)CC[C@@](C)(CCC[C@H](C)CCC[C@H](C)CCCC(C)C)O2`, the Potency result in experiment [1], in experiment [2], in experiment [3], in experiment [4], in experiment [5] and in experiment [6] was “inactive” each time. The Potency entry in experiment [7], in experiment [8], in experiment [9], in [10], in experiment [11] and in experiment [12] was “inactive” in each case. In addition, the Potency entry in [13] and in [14] was “inactive” in each case.
`CC1(C)[C@@H]2CC[C@@]1(C)C(=O)C2`: the Potency result in experiment [1], in [2], in [3], in [4], in experiment [5] and in experiment [6] was “inactive” in each case. The Potency result in experiment [7], in experiment [8], in [9], in experiment [10], in [11] and in [12] was “inactive” each time. In addition, the Potency result in [13] and in [14] was “inactive” each time.
For the compound `O=C(Oc1ccccc1C(=O)O)c1ccccc1O`, the Potency entry in experiment [1], in [2], in experiment [3], in experiment [4], in experiment [5] and in experiment [6] was “inactive” in each case. Moreover, the Potency result in [7], in experiment [8], in [9], in experiment [10], in experiment [11] and in experiment [12] was “inactive” each time. In addition, the Potency result in experiment [13] and in experiment [14] was “inactive” throughout.
`OCC(CO)N[C@H]1C[C@](O)(CO)[C@@H](O)[C@H](O)[C@H]1O`: the Potency result in experiment [1], in [2], in experiment [3], in experiment [4], in experiment [5] and in experiment [6] was “inactive” each time. Further, the Potency result in experiment [7], in [8], in experiment [9], in [10], in experiment [11] and in experiment [12] was “inactive” each time. The Potency result in experiment [13] and in experiment [14] was “inactive” each time.
In the case of `C[C@H](N)[C@H](O)c1cccc(O)c1`, the Potency entry in [1], in experiment [2], in experiment [3], in experiment [4], in [5] and in experiment [6] was “inactive” in each case. The Potency result in [7], in experiment [8], in [9], in experiment [10], in experiment [11] and in experiment [12] was “inactive” each time. Besides, the Potency entry in experiment [13] and in experiment [14] was “inactive” in each case.
In the case of `CCOc1ccc2ccccc2c1C(=O)N[C@@H]1C(=O)N2[C@@H]1SC(C)(C)[C@@H]2C(=O)O`, the Potency entry in experiment [1], in experiment [2], in [3], in experiment [4], in experiment [5] and in [6] was “inactive” throughout. Further, the Potency result in experiment [7], in [8], in experiment [9], in [10], in [11] and in experiment [12] was “inactive” throughout. The Potency result in experiment [13] and in experiment [14] was “inactive” throughout.
Consider `CO/N=C(\C(=O)N[C@@H]1C(=O)N2C(C(=O)O)=C(CSc3nc(=O)c(O)nn3C)CS[C@H]12)c1csc(N)n1`, for which the Potency result in experiment [1], in [2], in experiment [3], in [4], in experiment [5] and in experiment [6] was “inactive” in each case. For the same compound, the Potency result in [7], in [8], in experiment [9], in experiment [10], in experiment [11] and in experiment [12] was “inactive” each time. Further, the Potency entry in experiment [13] and in experiment [14] was “inactive” each time.
For `CCN(CC)C(=O)Nc1ccc(OCC(O)CNC(C)(C)C)c(C(C)=O)c1` (stereo not given), the Potency result in experiment [1], in experiment [2], in experiment [3], in experiment [4], in experiment [5] and in experiment [6] was “inactive” each time. For the same compound, the Potency entry in experiment [7], in experiment [8], in [9], in experiment [10], in experiment [11] and in experiment [12] was “inactive” in each case. Besides, the Potency entry in experiment [13] and in [14] was “inactive” throughout.
Regarding `CCCCCCCCCCCCOS(=O)(=O)O`, the Potency entry in experiment [1], in experiment [2], in experiment [3], in experiment [4], in [5] and in experiment [6] was “inactive” in each case. The Potency result in [7], in experiment [8], in [9], in [11], in experiment [12] and in [13] was “inactive” each time. In addition, the Potency result in experiment [14] was “inactive”.
